# Assay results reported in PubChem BioAssay.
# A number with no mark means an inactive call. For some assays here: Measured potencies and affinities stand elsewhere. Active and inactive are the calls of the source. Unless noted, no rule for the calls is given here.
# Tests used:
# [1] = antimalarial activity against Dd2 strain (AID 2302;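 active = growth inhibition above 50% at the single 2 µM test dose, taken to imply half-maximal potency below 2 µM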;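 also: 0% = DMSO untreated growth and 100% = chloroquine plus artemisinin killed control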); conditions: P. falciparum Dd2 in RBCs, LDH growth readout, 72 h; at 2 µM; stronger effect = higher value
# [2] = human hepatoma cell viability loss – ATP luminescence, cytotoxicity control for P. falciparum antimalarial project, primary screen (AID 2303;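 active = inhibition above 50%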;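 also: 0% = DMSO wells and 100% = digitonin-killed cells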); conditions: HepG2 viability, 24-48 h, at 10 µM, stronger effect = higher value
# [3] = target: L-lactate dehydrogenase (Plasmodium falciparum (isolate CDC / Honduras)) (UniProt Q27743); assay: PfLDH activity inhibition – cell lysate, 3D7 strain, counter-screen for P. falciparum growth inhibition project (AID 2304);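 also: 0% = vehicle and 100% = reference inhibitor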; conditions: P. falciparum 3D7 crude extract, LDH APAD/NBT absorbance; at 2 µM; stronger effect = higher value
# [4] = inhibition of 3D7 malaria parasite growth – strain 3D7 (AID 2306);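 also: 0% = DMSO wells and 100% = chloroquine plus artemisinin control wells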; conditions: P. falciparum 3D7 erythrocytic growth, LDH absorbance, 72 h; at 2 µM; stronger effect = higher value
# [5] = target: Calcium-dependent protein kinase 1 (Plasmodium falciparum (isolate 3D7)) (UniProt P62344); assay: PfCDPK1 kinase inhibitors, biochemical, TCAMS library (AID 1159585; cut-off not given, nearly all actives have IC50 up to about 0.98 µM;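 also: inhibitors leave more ATP so luminescence rises with inhibition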); conditions: recombinant PfCDPK1, Kinase-Glo ATP depletion luminescence
# [6] = target: Plasmodium falciparum protein kinase 6 (PK6, PF3D7_1337100) (UniProt Q8IDW1); assay: PfPK6 kinase inhibitors, biochemical, TCAMS library (AID 1159586); conditions: recombinant PfPK6, Kinase-Glo ATP depletion luminescence
# [7] = target: Protein kinase 7 (PK7), Plasmodium falciparum 3D7 (PF3D7_0213400) (UniProt Q7YTF7); assay: inhibition of Plasmodium PK7 catalytic activity – biochemical, TCAMS antimalarial set, Kinase-Glo luminescence (AID 1159587); conditions: recombinant PfPK7, Kinase-Glo ATP depletion luminescence
# [8] = target: Calcium-dependent protein kinase 4 (Plasmodium falciparum (isolate 3D7)) (UniProt Q8IBS5); assay: PfCDPK4 kinase inhibitors, biochemical, TCAMS library (AID 1159588; cut-off not given, nearly all actives have IC50 up to about 0.91 µM); conditions: recombinant PfCDPK4, Kinase-Glo ATP depletion luminescence
# Chain of Calcium-dependent protein kinase 4 (Plasmodium falciparum (isolate 3D7)) (Q8IBS5 whole entry, looked up): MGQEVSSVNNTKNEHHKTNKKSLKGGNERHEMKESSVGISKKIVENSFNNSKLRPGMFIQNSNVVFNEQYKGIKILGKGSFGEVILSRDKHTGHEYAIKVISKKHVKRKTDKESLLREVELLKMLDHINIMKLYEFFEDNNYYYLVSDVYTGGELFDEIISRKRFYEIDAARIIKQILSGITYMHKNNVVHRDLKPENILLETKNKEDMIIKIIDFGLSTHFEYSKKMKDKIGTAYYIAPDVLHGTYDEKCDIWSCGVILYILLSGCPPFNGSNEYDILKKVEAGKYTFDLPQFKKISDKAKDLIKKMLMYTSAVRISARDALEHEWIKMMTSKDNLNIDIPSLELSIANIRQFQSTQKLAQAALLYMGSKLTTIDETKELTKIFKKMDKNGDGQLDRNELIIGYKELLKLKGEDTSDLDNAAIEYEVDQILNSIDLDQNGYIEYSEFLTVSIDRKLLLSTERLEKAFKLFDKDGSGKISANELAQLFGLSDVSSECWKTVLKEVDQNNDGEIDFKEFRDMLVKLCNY
# Chain of Plasmodium falciparum protein kinase 6 (PK6, PF3D7_1337100) (Q8IDW1 1-305): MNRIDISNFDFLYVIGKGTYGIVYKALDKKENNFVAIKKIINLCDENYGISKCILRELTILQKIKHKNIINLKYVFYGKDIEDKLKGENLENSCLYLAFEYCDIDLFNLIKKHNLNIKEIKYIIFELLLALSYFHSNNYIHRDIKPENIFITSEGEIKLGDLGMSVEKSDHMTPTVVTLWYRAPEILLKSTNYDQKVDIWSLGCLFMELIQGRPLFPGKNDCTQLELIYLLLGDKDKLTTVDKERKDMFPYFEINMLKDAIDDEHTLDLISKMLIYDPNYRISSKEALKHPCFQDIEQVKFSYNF
# Chain of L-lactate dehydrogenase (Plasmodium falciparum (isolate CDC / Honduras)) (Q27743 whole entry, looked up): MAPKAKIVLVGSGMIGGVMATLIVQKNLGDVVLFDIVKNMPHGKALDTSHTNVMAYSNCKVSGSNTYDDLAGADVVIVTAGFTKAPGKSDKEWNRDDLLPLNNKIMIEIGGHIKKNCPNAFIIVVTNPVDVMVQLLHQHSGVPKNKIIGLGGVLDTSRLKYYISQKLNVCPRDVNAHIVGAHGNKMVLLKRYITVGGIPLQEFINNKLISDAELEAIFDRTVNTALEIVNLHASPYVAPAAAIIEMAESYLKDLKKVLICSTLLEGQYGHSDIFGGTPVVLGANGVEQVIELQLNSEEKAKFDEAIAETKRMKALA
# Chain of Protein kinase 7 (PK7), Plasmodium falciparum 3D7 (PF3D7_0213400) (Q7YTF7 1-343): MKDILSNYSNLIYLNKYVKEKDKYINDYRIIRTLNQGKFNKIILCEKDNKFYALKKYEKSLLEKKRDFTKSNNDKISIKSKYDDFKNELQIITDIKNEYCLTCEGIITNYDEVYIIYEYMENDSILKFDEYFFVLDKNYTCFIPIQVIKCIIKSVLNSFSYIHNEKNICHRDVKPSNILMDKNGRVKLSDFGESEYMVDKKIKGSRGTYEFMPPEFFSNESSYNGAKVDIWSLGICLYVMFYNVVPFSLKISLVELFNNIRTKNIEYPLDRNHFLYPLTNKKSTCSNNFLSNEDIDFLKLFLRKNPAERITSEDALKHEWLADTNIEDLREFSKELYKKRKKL
# Chain of Calcium-dependent protein kinase 1 (Plasmodium falciparum (isolate 3D7)) (P62344 whole entry, looked up): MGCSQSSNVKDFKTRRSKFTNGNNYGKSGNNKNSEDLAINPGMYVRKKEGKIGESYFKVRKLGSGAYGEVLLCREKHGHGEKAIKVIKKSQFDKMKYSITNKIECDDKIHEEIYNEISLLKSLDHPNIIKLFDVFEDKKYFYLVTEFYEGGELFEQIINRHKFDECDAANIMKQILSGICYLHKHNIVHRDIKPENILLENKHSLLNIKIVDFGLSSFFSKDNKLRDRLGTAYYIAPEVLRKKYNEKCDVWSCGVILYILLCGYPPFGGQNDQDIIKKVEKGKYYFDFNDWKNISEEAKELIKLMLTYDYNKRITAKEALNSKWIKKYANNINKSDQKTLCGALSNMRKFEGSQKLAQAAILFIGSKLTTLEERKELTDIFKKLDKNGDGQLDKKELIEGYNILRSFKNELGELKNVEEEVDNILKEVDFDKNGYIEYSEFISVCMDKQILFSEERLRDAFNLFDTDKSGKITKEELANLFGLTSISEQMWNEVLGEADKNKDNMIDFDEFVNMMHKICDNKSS
Structure (SMILES),growth inhibition [1],inhibition [2],inhibition [3],growth inhibition [4],outcome [5],outcome [6],outcome [7],outcome [8]
CC(C)(C)c1ccc(CNC(=O)c2ccc(CNC3CCC(N)CC3)s2)cc1 (stereo not given),10%,41%,4%,100% (active),inactive,inactive,inactive,inactive
O=C(c1cncc(-c2ccccc2)c1)N(Cc1cncn1Cc1ccccc1F)CC1CC1,0%,-5%,-4%,100% (active),inactive,inactive,inactive,inactive
CCS(=O)(=O)N1CCN(c2nc(-c3ccccc3)nc(COC)c2Cc2ccccc2F)CC1,34%,-2%,0%,82% (active),inactive,inactive,inactive,inactive
CS(=O)(=O)c1ccc(CNCc2ccc(-c3ccc(-c4nc5ccc(C(F)(F)F)cc5[nH]4)s3)cc2)cc1,98% (active),49%,-5%,102% (active),inactive,inactive,inactive,inactive
O=C(N[C@@H](Cc1ccccc1)[C@H](O)CNCCC(F)(F)F)c1cccc(OCC2CC2)c1,95% (active),0%,-1%,98% (active),inactive,inactive,inactive,inactive
Cc1cccc2[nH]c(-c3cccc(-c4ccc(NC(=O)c5cnn6cccnc56)cc4)c3)nc12,73% (active),99% (active),-1%,101% (active),inactive,inactive,inactive,inactive
CS(=O)(=O)CCCNCc1ccc(-c2cc3c(Nc4ccc(OCc5ccccc5)cc4)ncnc3cn2)o1,16%,10%,-8%,87% (active),inactive,inactive,inactive,inactive
CC(C)c1ccc(NC(=O)NC2CCN(CCCCCN(C)C(=O)/C=C/c3ccc(Cl)c(Cl)c3)C2)cc1 (stereo not given),3%,28%,-2%,99% (active),inactive,inactive,inactive,inactive
CCn1c(-c2nonc2N)nc2c(C#CC(C)(C)O)ncc(OCCNCCc3ccc(OC)cc3)c21,44%,4%,-7%,91% (active),inactive,inactive,inactive,inactive
Nc1nc(N)c2c(Cl)c(CNc3cccc(C(=O)O)c3)ccc2n1,97% (active),69% (active),7%,93% (active),inactive,inactive,inactive,inactive
COc1ccc(OC)c(Cc2cnc3nc(N)[nH]c(=O)c3c2C)c1,4%,62% (active),3%,98% (active),inactive,inactive,inactive,inactive
Cc1ccnc(NC(c2cccc(Cl)c2Cl)c2ccc3cccnc3c2O)c1 (stereo not given),38%,46%,7%,86% (active),inactive,inactive,inactive,inactive
O=C(N[C@@H](Cc1ccccc1)CN1CCC(Oc2ccc(F)cc2)CC1)c1ccc(OCCCN2CCCCC2)cc1,92% (active),38%,3%,102% (active),inactive,inactive,inactive,inactive
CCOc1ccc2nc(C)cc(NN=Cc3cccnc3)c2c1,100% (active),18%,1%,102% (active),inactive,inactive,inactive,inactive
CC(C)c1cc2c(ccc3nc(N)nc(N)c32)o1,37%,66% (active),3%,99% (active),inactive,inactive,inactive,inactive
Cc1cc(C)c(C(=O)Nc2ccc3nc(C)cc(N)c3c2)c(C)c1,14%,12%,4%,84% (active),inactive,inactive,inactive,inactive
CN1CC[C@@H](Oc2cc(Nc3nc(-c4ccc(C#N)cc4)cs3)ccc2Cl)C1,24%,12%,-1%,99% (active),inactive,inactive,inactive,inactive
c1ccc2c(c1)ncn2-c1ccnc(Nc2ccncc2)n1,80% (active),0%,-3%,89% (active),inactive,inactive,inactive,inactive
CCNc1cc(C)nc(Nc2ccc(F)cc2)n1,57% (active),1%,-7%,101% (active),inactive,inactive,inactive,inactive
O=C(CCc1cccnc1)Nc1ccc(-c2cccc(-c3nc4ccc(F)cc4[nH]3)c2)cc1,9%,67% (active),2%,86% (active),inactive,inactive,inactive,inactive

Structure (SMILES),growth inhibition [1],inhibition [2],inhibition [3],growth inhibition [4],outcome [5],outcome [6],outcome [7],outcome [8]
COc1nc2c(CCN3CCC(NCc4ccc5c(c4)NCCO5)CC3)c(Cl)cnc2cc1F,98% (active),23%,1%,102% (active),inactive,inactive,inactive,inactive
CCN(CCCN1CCCCC1)c1cc(C)nc(Nc2ccc(Cl)cc2C)n1,46%,44%,2%,95% (active),inactive,inactive,inactive,inactive
Oc1ccc(CCNc2nc(NCCCOc3cccc(CN4CCCCC4)c3Cl)nc(N3CCNCC3)n2)cc1,22%,26%,5%,102% (active),inactive,inactive,inactive,inactive
c1ccc(CNCc2ccc(-c3cccc(-c4nc5ccccc5[nH]4)c3)cc2)cc1,78% (active),55% (active),-2%,101% (active),inactive,inactive,inactive,inactive
O=C1Nc2cccc3c2C1(CCCN1CCC(c2c[nH]c4cc(C(F)(F)F)ccc24)CC1)CCC3 (stereo not given),37%,91% (active),-2%,89% (active),inactive,inactive,inactive,inactive
COc1ccc(-c2cnc(N)c(-c3ccc(O)c(OC)c3)c2)cn1,98% (active),23%,-1%,97% (active),inactive,inactive,inactive,inactive
O=C(c1cccc(-c2noc(C(F)(F)F)n2)c1)N1CCN(c2nsc3ccccc23)CC1,81% (active),18%,-2%,90% (active),inactive,inactive,inactive,inactive
CCCCN(C(=O)c1ccccc1Cl)c1nnc(-c2ccccc2C)s1,86% (active),12%,0%,90% (active),inactive,inactive,inactive,inactive
CCCn1c(SCC(=O)Nc2cc(C(F)(F)F)ccc2Cl)n[nH]c1=O,94% (active),-6%,-2%,96% (active),inactive,inactive,inactive,inactive
CCCN(CCC)C(=O)c1cc(C(=O)N[C@@H](Cc2ccccc2)[C@H](O)CNC(C)(C)c2cccc(OC)c2)cc(N2CCCCS2(=O)=O)c1,74% (active),16%,-3%,99% (active),inactive,inactive,inactive,inactive
CCc1ccc(NC(=O)c2ccc(CN3CCCN(Cc4cccc(C)c4)CC3)cc2)cc1,-4%,53% (active),1%,80% (active),inactive,inactive,inactive,inactive
COc1ccc2nccc(N3CCC(CCNCc4ccc5c(n4)NC(=O)CO5)CC3)c2n1,72% (active),19%,-7%,101% (active),inactive,inactive,inactive,inactive
Cc1ccc(C)c2sc(N(CCCn3ccnc3)C(=O)C=Cc3cccs3)nc12,93% (active),20%,0%,101% (active),inactive,inactive,inactive,inactive
O=C(CCc1nc2c(cnn2-c2ccccc2)c(=O)[nH]1)NC1CCSc2ccccc21 (stereo not given),52% (active),10%,-2%,95% (active),inactive,inactive,inactive,inactive
Fc1ccc2nc(-c3ccc(-c4ccc(CN5CCC(CCN6CCCCC6)CC5)cc4)cc3)[nH]c2c1,100% (active),98% (active),-9%,100% (active),inactive,inactive,inactive,inactive
O=C(COc1ccccc1)N(Cc1ccc(-c2ccc(CNC3Cc4ccccc4C3)cc2)cc1)C1CCNCC1,8%,26%,-1%,100% (active),inactive,inactive,inactive,inactive
COc1ccccc1CCNc1nc(C)cc(N[C@@H](Cc2ccccc2)C(=O)NCCc2ccccc2)n1,89% (active),16%,-3%,100% (active),inactive,inactive,inactive,inactive
CN1CCN(c2ccc(Nc3ncc([N+](=O)[O-])c(Nc4ccccc4O)n3)cc2)CC1,97% (active),98% (active),-3%,100% (active),inactive,inactive,inactive,inactive
CCCCCC(C)C(C)c1cc(O)c2c(c1)OC(C)(C)CC2(O)c1ccccn1 (stereo not given),3%,-2%,-5%,98% (active),inactive,inactive,inactive,inactive
COCCN1CCC(N(CC2(O)CCN(c3ccc(C(F)(F)F)cc3)CC2)C(=O)Cn2c(SCc3cccc(F)c3F)cc(=O)c3ccccc32)CC1,75% (active),29%,5%,94% (active),inactive,inactive,inactive,inactive
